# CYP2C9 act = CYP2C9 (human) activation; P11712; recombinant CYP2C9, luciferin-H conversion, luminescence; hits give high values; factor 1 = untreated enzyme, 0 = blocked; activation factor at 5 µM; hit rate 1.4% among 96,000; AID 1024;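 active means activation factor of 2 or more for CYP2C9 at a 5 µM dose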;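 further: 0 = sulfaphenazole-blocked wells and 1 = vehicle-only wells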
# PostGolgi yeast = growth inhibition of a yeast mutant, post-Golgi transport screen; post-Golgi transport phenotypic cell assay; hit rate 0.9% among 98,000; AID 739; inhibition, % at 10 µM;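 further: yeast cells grown in 1536-well plates; yeast grown about 18 h at 30C before absorbance read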
# CYP2C19 activ = increases human CYP2C19 enzyme activity; P33261; recombinant CYP2C19, luciferin-H EGE luminescence; hits give high values; 0 = fully inhibited enzyme, 1 = untreated enzyme; activation factor at 5 µM; 96,000 tested, under 10 active;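 active means activation factor of at least 2 at 5 µM in the primary screen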;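 further: 0 = wells with 2.5 mM tranylcypromine and 1 = vehicle-only wells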
# Target sequence (P33261 whole entry, looked up): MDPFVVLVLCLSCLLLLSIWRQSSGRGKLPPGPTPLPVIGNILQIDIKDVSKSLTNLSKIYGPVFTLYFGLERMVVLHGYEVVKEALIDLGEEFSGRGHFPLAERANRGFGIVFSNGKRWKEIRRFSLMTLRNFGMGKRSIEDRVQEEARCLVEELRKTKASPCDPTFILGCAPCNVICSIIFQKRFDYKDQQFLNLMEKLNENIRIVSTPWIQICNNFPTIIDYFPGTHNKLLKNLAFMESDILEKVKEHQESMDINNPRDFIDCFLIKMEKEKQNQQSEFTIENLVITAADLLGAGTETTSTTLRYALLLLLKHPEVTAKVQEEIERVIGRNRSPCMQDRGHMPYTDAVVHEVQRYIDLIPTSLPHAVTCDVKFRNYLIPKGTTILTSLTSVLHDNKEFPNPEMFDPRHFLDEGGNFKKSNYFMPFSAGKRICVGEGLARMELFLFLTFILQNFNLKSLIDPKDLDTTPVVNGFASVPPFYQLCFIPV
# CYP2C9 inhib = blocks human cytochrome P450 2C9 | P11712 | CYP2C9 Supersomes, luciferin-H conversion, luminescence | inhibition, % at 5 µM | hit rate 20% among 96,000;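 active means blocking of liver enzyme CYP2C9 beyond about 50% at 5 µM, limit read from the data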
# PostGolgi ctrl = inhibits growth of the yeast control strain; efflux-deficient yeast background strain, growth absorbance A615, 16 h; inhibition, % at 10 µM; hit rate 5% among 98,000; AID 738
# CYP2C19 inhib = human CYP2C19 inhibition | hit rate 21% among 96,000 | inhibition, % at 5 µM | CYP2C19 Supersomes, luciferin-H EGE luminescence, 30 min | P33261;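 active means CYP2C19 inhibition above a set limit at 5 µM in the primary screen, cut at about 50% in these data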;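 further: plate controls were negative control wells for no effect and 2.5 mM tranylcypromine positive control for full effect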
# Active calls of the source: *; x = no result shown. A selection: hits, their analogues and other compounds. The true share with any hit is near 32%. Unless noted, no stated cut-off is given here; in the data, active means inhibition above about 30%; inactive means the rest.
SMILES,CYP2C9 act,PostGolgi yeast,CYP2C19 activ,CYP2C9 inhib,PostGolgi ctrl,CYP2C19 inhib
Cc1oc(-c2ccccc2F)nc1CS(=O)(=O)CC(=O)NCc1ccco1,0.7,12.2,0.9,32.3,9.9,10.9
O=C(NCc1cccs1)C1CCCN(S(=O)(=O)c2cccc3cccnc23)C1 (configuration not stated),4.2*,2.4,0.7,-321.7,-7.4,29.6
Cc1cc(NC(=O)CSc2nnc(C3COc4ccccc4O3)o2)no1 (configuration not stated),0.5,0.7,0.5,46.8,42.1*,49.3
CCOc1ccc(N(CC(=O)NCc2ccc(F)cc2)S(=O)(=O)c2c(C)noc2C)cc1,1,-0.3,0.7,-2.5,0.0,34.4
CCOc1ccc(-c2noc(=O)[nH]2)cc1,0.7,1.6,1,25.4,-3.4,-0.3
O=C(Nc1cccc(O)c1)c1ccc(Br)c(S(=O)(=O)N2CCCCC2)c1,1,-1.6,1,4.9,-7.1,0.4
CCOC(=O)N1CCN(c2cc(N3CCN(CC)CC3)c(F)cc2[N+](=O)[O-])CC1C (configuration not stated),0.7,0.3,0.8,34.0,-5.4,22.6
CCOC(=O)C1=C(c2ccccc2)O/C(=C(/C#N)C(F)(F)F)S1,0.9,3.3,1,14.8,39.1*,0.9
CCOC(=O)C(C)n1cnc2c(nnn2-c2cccc(Cl)c2)c1=O (configuration not stated),2*,1.8,1.1,-95.9,9.3,-6.7
CC(NC(=O)c1ccc(N2CCCC2=O)cc1)c1ccccc1 (configuration not stated),0.9,14.2,1,5.5,-0.9,-2.1
O/C(=C\Sc1nnc(Cc2ccccc2)o1)c1ccc(Br)cc1,0.1,-1.9,0.2,92.6*,13.6,79.4*
COc1ccc(-c2cc(C(F)(F)F)nc(SCC(=O)N3CCOCC3)n2)cc1OC,0.2,21.5,0.6,84.3*,14.3,37.1
O=C(CSc1nnc2scc(-c3ccc(Cl)cc3)n12)NCc1ccc2c(c1)OCO2,0.6,8.0,0.7,43.2,-10.8,25.9
COCCn1c(C)cc(C(=O)CSc2n[nH]c(N)n2)c1C,1.9,0.3,0.9,-85.7,-0.3,7.5
CN1CCN(S(=O)(=O)c2cc([N+](=O)[O-])ccc2N2CCCCCC2)CC1,0.8,-1.1,0.4,16.0,8.2,55.6*
Cc1sc2ncnc(SCC(=O)N3CCN(C(=O)c4ccco4)CC3)c2c1C,0.6,1.0,0.9,38.3,12.7,11.1
CC(C)Sc1n[nH]c2nc3c(c(=O)n12)C1(CCCC1)Cc1ccccc1-3,0.7,-1.3,1.1,28.1,21.7,-7.0
COC(=O)c1cc(OC)c(OC)cc1NC(=O)c1ccoc1C,1,9.3,1.1,-4.6,7.0,-5.2
COC(=O)c1sc2ccccc2c1-n1cccc1C(=O)C(=O)Nc1ccc(OC)cc1,0,1.4,0.6,100.7*,13.1,42.2
O=C(O)c1ccc(-n2c(-c3ccccc3)n[nH]c2=S)cc1,0.9,2.4,0.9,7.9,2.1,6.5
O=C(Oc1cccc2cccnc12)c1ccc(Br)o1,1,5.3,1.1,-4.3,-1.5,-5.7
Cn1c(C(=O)N2CCOCC2)cnc1Sc1ncc(C(F)(F)F)cc1Cl,0.8,3.2,0.9,20.6,10.1,8.2
COC(=O)c1[nH]c2ccc(C)cc2c1NC(=O)CN1CCCC(C)(C)C1,0.8,-1.9,0.6,18.1,4.8,38.8
Clc1ccc(Oc2nc(Oc3ccc(Cl)cc3)nc(N3CCOCC3)n2)cc1,0.8,2.9,0.9,15.1,-0.7,14.9
C=CCn1c(SCC(=O)N(C)C2CCS(=O)(=O)C2)nnc1-c1ccncc1 (configuration not stated),1.1,3.2,1,-11.2,-0.5,-4.8
SMILES,CYP2C9 act,PostGolgi yeast,CYP2C19 activ,CYP2C9 inhib,PostGolgi ctrl,CYP2C19 inhib
Cc1cc(C)n(-c2nc(SCC(=O)Nc3nccs3)c3c4c(sc3n2)COC(C)(C)C4)n1,0.2,7.2,0.6,76.8*,8.9,37.8
Cc1ccc(SCc2nc(-c3ccccc3)no2)cc1,0.5,0.9,0.1,51.2*,7.8,85.6*
CCCCc1nc(SCC(=O)Nc2ccc(S(N)(=O)=O)cc2)n[nH]1,0.6,-5.4,0.8,39.2,14.0,19.5
Cc1ccc(-c2noc(CCC(=O)NCCCN3CCN(c4cccc(Cl)c4)CC3)n2)cc1,0.3,-6.5,0.6,73.8*,14.9,37.9
CC1=C(C(=O)OC(C)C)C(c2cccs2)N2C(=O)CCSC2=N1 (configuration not stated),0.7,6.6,0.5,28.8,7.1,50.8*
CCOC(=O)N1CCC(n2c(SCC(=O)Nc3nccs3)nc3ccsc3c2=O)CC1,0.4,1.3,0.7,61.4*,-1.9,26.5
O=C(NCc1ccc(Cl)cc1)c1ccc(Br)o1,0.4,3.7,0,59.1*,11.1,95.2*
COc1cc(C(=O)NCCC(=O)NCCCN2CCCCC2)cc(OC)c1OC,1,-0.1,1.1,-1.6,0.6,-5.0
CC1=C(C(=O)Nc2ccc(Cl)cc2)C(c2ccncc2)C(C#N)=C(SCC(N)=O)N1 (configuration not stated),0.4,1.4,0.6,64.8*,14.0,36.7
COc1ccccc1OCc1ccc(C(=O)OCC2CCCO2)o1 (configuration not stated),1.2,0.7,0.2,-15.5,7.9,76.0*
O=C(O)C1CCCN1S(=O)(=O)c1cccs1 (configuration not stated),0.9,-3.1,0.7,10.0,-6.4,31.9
O=C(NCCc1ccccc1)c1ccc2c(c1)N(Cc1ccccc1)C(=O)CS2=O (configuration not stated),0.1,6.5,0.5,86.3*,-8.8,48.2
Cc1ccc(C(C(=O)NCC2CCCO2)N(Cc2ccccc2F)C(=O)Cn2nnc(-c3cccs3)n2)cc1 (configuration not stated),0.5,-4.6,0.7,52.5*,-10.9,32.7
Cc1cc(N2CCN(c3cccc(C(F)(F)F)c3)CC2)n2nc(C)nc2n1,1.1,1.1,1,-11.2,23.9,-4.8
CCC(c1nnnn1Cc1cccs1)N1CCN(C2CCCC2)CC1 (configuration not stated),0.9,-0.9,1,14.6,26.4,-1.1
O=C(CSc1cn(CCNC(=O)c2cccs2)c2ccccc12)NC1CCCCC1,0.1,-2.2,0.4,91.8*,12.3,59.0*
Cc1ccc(S(=O)(=O)NCC(=O)OC2CCOC2=O)cc1 (configuration not stated),1.1,-15.9,1,-10.8,0.8,-2.3
O=C(Nc1ccc2c(c1)OCO2)C1CCN(S(=O)(=O)c2cccc3cccnc23)CC1,2.8*,-6.7,0.7,-179.2,-9.3,31.8
CCCCN(CC)C(=O)CSc1nc2ccccc2c(=O)n1CC1COc2ccccc2O1 (configuration not stated),0.3,1.4,0.5,74.1*,5.2,47.4
C=CCOC(=O)C1=C(C)NC(=O)NC1c1ccc(Cl)cc1 (configuration not stated),0.3,-12.4,0,66.1*,18.8,100.4*

# Bioassay records from PubChem BioAssay.
